From PubChem BioAssay (NCI)
The panel holds about 83,000 compounds, 20% with a hit somewhere; the sample as a whole holds those more often.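 Cell lines were cultured in 96-well plates, exposed to a single compound concentration, and assessed for percent growth 48 hours later.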 Active and inactive are the calls of the source. Rule for the calls: active = growth percent below 10; inactive = the rest.

How the values were obtained:
Experiment in all cases: NCI-60 one-dose screen, 48 h (100 = growth as untreated, 0 = no growth, -100 = all killed)
Settings in all cases: 10 µM unless noted
NCI-H226 lung = tested on: NCI-H226 lung
HOP-62 NSCLC = tested on: HOP-62 NSCLC
NCI-H460 lung = tested on: NCI-H460 lung
NCI-H522 lung = tested on: NCI-H522 lung
A549/ATCC NSCLC = tested on: A549/ATCC NSCLC
786-0 renal = tested on: 786-0 renal
COLO 205 colon = tested on: COLO 205 colon
DU-145 prostate = tested on: DU-145 prostate
K-562 leukemia = tested on: K-562 leukemia
MALME-3M melanoma = tested on: MALME-3M melanoma
MDA-MB-231 breast = tested on: MDA-MB-231 breast
RXF 393 renal = tested on: RXF 393 renal
SF-268 CNS = tested on: SF-268 CNS
SF-295 CNS = tested on: SF-295 CNS
SF-539 CNS = tested on: SF-539 CNS
UACC-257 melanoma = tested on: UACC-257 melanoma
M14 melanoma = tested on: M14 melanoma
HCT-15 colon = tested on: HCT-15 colon
NCI-H322M lung = tested on: NCI-H322M lung

Measured: growth

CN(C)c1ccc2[nH]c3c(C(N)=O)cc(=O)c(=O)c=3oc2c1
inactive: NCI-H226 lung 87.7% | HOP-62 NSCLC 20.7% | NCI-H460 lung 38.4% | NCI-H522 lung 11.2% | A549/ATCC NSCLC 33.8% | 786-0 renal 80.4% | COLO 205 colon 101% | DU-145 prostate 71.9% | MALME-3M melanoma 87.7% | MDA-MB-231 breast 62.6% | RXF 393 renal 52.1% | SF-268 CNS 79.8% | SF-295 CNS 78.9% | UACC-257 melanoma 91% | M14 melanoma 61.5% | HCT-15 colon 24.8%
active: K-562 leukemia 7.27% | SF-539 CNS 7.15%

CN1C(=O)C(=Cc2cn(Cc3ccccc3)c3ccc(Br)cc23)C(=O)N(C)C1=O
inactive: NCI-H226 lung 32.3% | NCI-H322M lung 93.8% | HOP-62 NSCLC 85.8% | NCI-H460 lung 35.1% | NCI-H522 lung 94.4% | A549/ATCC NSCLC 88.5% | 786-0 renal 98.2% | COLO 205 colon 89.6% | DU-145 prostate 97.1% | MALME-3M melanoma 113% | MDA-MB-231 breast 105% | RXF 393 renal 57.6% | SF-268 CNS 96.7% | SF-295 CNS 75.8% | SF-539 CNS 97.5% | UACC-257 melanoma 99.1% | M14 melanoma 99.8% | HCT-15 colon 95.4%

C[C@]12CC[C@@H]3c4ccc(O)c([N+](=O)[O-])c4CC[C@H]3[C@@H]1CC[C@@H]2NS(=O)(=O)c1ccc(C(F)(F)F)cc1
active: NCI-H522 lung -67.8% | K-562 leukemia 6.98% | MDA-MB-231 breast -9.58% | RXF 393 renal -1.18%
inactive: NCI-H226 lung 53.7% | NCI-H322M lung 54.1% | HOP-62 NSCLC 56.2% | NCI-H460 lung 10.5% | A549/ATCC NSCLC 19.5% | 786-0 renal 43% | COLO 205 colon 98% | DU-145 prostate 47.4% | MALME-3M melanoma 31% | SF-268 CNS 36% | SF-295 CNS 18.7% | SF-539 CNS 62.4% | UACC-257 melanoma 44% | M14 melanoma 34.2% | HCT-15 colon 18%

CCCCn1c(Cc2ccc(Cl)cc2)nc2cc(OC)c(OC)cc2c1=O
inactive: NCI-H226 lung 66.4% | NCI-H322M lung 97.3% | HOP-62 NSCLC 91.2% | NCI-H522 lung 71.6% | A549/ATCC NSCLC 66.3% | 786-0 renal 84.4% | DU-145 prostate 75.5% | K-562 leukemia 40.3% | MALME-3M melanoma 101% | MDA-MB-231 breast 70.2% | RXF 393 renal 90% | SF-268 CNS 80% | SF-295 CNS 71.1% | SF-539 CNS 105% | UACC-257 melanoma 55.5% | M14 melanoma 79.2% | HCT-15 colon 75.4%

COc1ccc(C2CC(c3ccc(OC)c(OC)c3)=NN2C(=O)c2cc(OC)c(OC)c(OC)c2)c(OC)c1 (configuration not stated)
inactive: NCI-H226 lung 76.4% | NCI-H322M lung 94.8% | HOP-62 NSCLC 76.1% | NCI-H460 lung 78.5% | NCI-H522 lung 33.9% | A549/ATCC NSCLC 82.8% | 786-0 renal 66.8% | COLO 205 colon 63.9% | DU-145 prostate 101% | K-562 leukemia 51.3% | MALME-3M melanoma 86.7% | MDA-MB-231 breast 90.3% | RXF 393 renal 48.6% | SF-268 CNS 82% | SF-295 CNS 31% | SF-539 CNS 64.4% | UACC-257 melanoma 61.7% | M14 melanoma 63.9% | HCT-15 colon 67.4%

C=CCOc1ccc2c(c1)CC[C@@H]1[C@@H]2CC[C@@]2(C)[C@H]1CC[C@]2(C)O
active: K-562 leukemia 4.02%
inactive: NCI-H226 lung 104% | NCI-H322M lung 81.2% | HOP-62 NSCLC 109% | NCI-H460 lung 46.3% | NCI-H522 lung 60.3% | A549/ATCC NSCLC 80.3% | 786-0 renal 93.8% | COLO 205 colon 75.6% | DU-145 prostate 121% | MDA-MB-231 breast 64.7% | RXF 393 renal 106% | SF-268 CNS 85.7% | SF-295 CNS 94.8% | SF-539 CNS 76.5% | UACC-257 melanoma 53.9% | M14 melanoma 88.7% | HCT-15 colon 65.2%

N#Cc1c(N2CCOCC2)nc2sc3cc(Cl)ccc3n2c1=N
inactive: NCI-H226 lung 88.3% | NCI-H322M lung 117% | HOP-62 NSCLC 90.2% | NCI-H460 lung 91.4% | NCI-H522 lung 93.7% | A549/ATCC NSCLC 102% | 786-0 renal 95.3% | DU-145 prostate 110% | K-562 leukemia 106% | MALME-3M melanoma 117% | MDA-MB-231 breast 75.9% | RXF 393 renal 72.7% | SF-268 CNS 94.4% | SF-295 CNS 118% | SF-539 CNS 97.3% | UACC-257 melanoma 103% | M14 melanoma 111% | HCT-15 colon 102%
